Rows were chosen to be rich in hits. Some 2.4% of all compounds tested hit in one or more screens of this group.
MCL1 BIM primary – MCL1-BIM-BH3 interaction inhibition (human). 320,000 tested, 0.68% active. inhibition, % at 10.9 µM. GST-MCL1 / FITC-Bim-BH3 fluorescence polarization;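 active = inhibition above the mean inhibition of all tested compounds plus 3 SD, set per campaign, cut at about 40% in these data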;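 also: higher means more loss of mP so more displacement of Bim peptide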
Target sequence (Q07820 whole entry, looked up): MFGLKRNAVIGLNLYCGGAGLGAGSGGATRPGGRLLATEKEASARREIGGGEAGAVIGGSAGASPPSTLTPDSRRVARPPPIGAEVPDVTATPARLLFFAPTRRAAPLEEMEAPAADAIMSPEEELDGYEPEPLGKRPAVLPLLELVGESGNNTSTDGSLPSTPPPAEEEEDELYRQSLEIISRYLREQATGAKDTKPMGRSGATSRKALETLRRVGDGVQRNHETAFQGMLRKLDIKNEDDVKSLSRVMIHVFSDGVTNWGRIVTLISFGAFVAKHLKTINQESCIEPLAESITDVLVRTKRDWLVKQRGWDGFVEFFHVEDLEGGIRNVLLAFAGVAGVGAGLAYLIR
Mcl1 Bid PPI – Mcl-1/Bid interaction inhibition; inhibition, % at 21.7 µM; TR-FRET Mcl-1/Bid-Dy647 peptide binding, 1536-well; 220,000 tested, 0.97% active; Q07820;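 active = compounds that cut the binding signal by more than half at the single screening dose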;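 also: His-tagged Mcl-1 with europium anti-His antibody binding Bid BH3 peptide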
Mcl-1 Bim block – human Bim-Mcl-1 interaction inhibition; 190,000 tested, 0.1% active; inhibition, % at 10 µM; Bead-based flow cytometry, Bim peptide-Mcl-1 binding; Q07820; in the data active = inhibition above about 40%
Mcl1 Noxa PPI – Mcl-1/Noxa interaction inhibition; Q07820; TR-FRET Mcl-1/Noxa peptide binding, 2 h; inhibition, % at 21.7 µM; 220,000 tested, 1.5% active; AID 1022;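 active = compounds that cut the protein-peptide binding signal by more than 50% relative to plate controls in a single-dose test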;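 also: His-tagged Mcl-1 with rhodamine Noxa BH3 peptide and terbium anti-His antibody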
TNF necrop inh – TNF-alpha cell death inhibition in Jurkat FADD-/- cells; Jurkat FADD-/- TNF necroptosis rescue, ATP luminescence, 24 h; 0 = TNF only, 100 = no-TNF cells; activation (protection from cell death), % at 10 µM; 220,000 tested, 0.068% active; AID 463075;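 active = activation, meaning protection from cell death, of at least 50% relative to plate controls; inactive = activation below 50%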;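 also: necroptosis triggered by 40 ng/mL TNF-alpha added together with compound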
L929 necroptosis – blocks zVAD induced death of L929 cells; L929 zVAD necroptosis rescue, ATP luminescence, 24 h; with zVAD 60 µM; 220,000 tested, 0.38% active; viability rescue, % at 10 µM; AID 1377;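 active = activation, scaled between plate controls, above about 75%, limit read from the data; inactive = activation under that limit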
Large screens that a line does not name were inactive.

COc1cc(C2CC(=O)N3CN(c4ccccc4C)CSC3=C2C#N)cc(OC)c1OC (stereo not drawn)	none
Cc1c(C(=O)OCCOC(C)C)[nH]c2c1C(=O)CC(c1ccco1)C2 (stereo not drawn)	none
S=c1[nH]nc(-c2ccco2)n1/N=C/c1cccc(Cl)c1Cl	Mcl1 Noxa PPI 71.7
O=C(Nc1ccccn1)c1ccc([N+](=O)[O-])cc1Cl	Mcl1 Bid PPI 94
O=[N+]([O-])c1ccc(NC(=S)NCCc2ccccc2)cc1	none
O=C(COC(=O)Cn1cnc2ccccc21)Nc1ccc2c(c1)C(=O)c1ccccc1C2=O	Mcl1 Bid PPI 64.9, Mcl1 Noxa PPI 83.6
O=C(CN1C(=O)NC2(CCCC2)C1=O)Oc1ccc2ccc(=O)oc2c1	none (no result: Mcl1 Bid PPI, Mcl-1 Bim block, Mcl1 Noxa PPI, TNF necrop inh, L929 necroptosis)
CC1=C(C#N)C(=O)NC(=O)/C1=C\c1ccc(-c2ccc(C)cc2[N+](=O)[O-])o1	Mcl1 Bid PPI 75.2, Mcl1 Noxa PPI 94.5 (no result: MCL1 BIM primary)
CCOC(=O)C1CCN(C(=O)Cn2c(=O)c3cccn3c3cccnc32)CC1	none (no result: Mcl1 Bid PPI, Mcl-1 Bim block, Mcl1 Noxa PPI, TNF necrop inh, L929 necroptosis)
COc1cn(-c2ccccc2)nc1C(=O)NCc1ccccc1	none (no result: Mcl1 Bid PPI, Mcl-1 Bim block, Mcl1 Noxa PPI, TNF necrop inh, L929 necroptosis)
CCC(SC1=Nc2ccccc2C2=NC(CC(C)C)C(=O)N12)C(=O)Nc1ccc2c(c1)OCO2 (stereo not drawn)	Mcl1 Noxa PPI 62.1
O=C(Nc1nc2c(F)cccc2s1)C1CC1	none (no result: Mcl1 Bid PPI, Mcl-1 Bim block, Mcl1 Noxa PPI, TNF necrop inh, L929 necroptosis)
CCC(C)C(NC(=O)C1CCC(C)CC1)C(=O)NCCc1ccc(S(N)(=O)=O)cc1 (stereo not drawn)	none (no result: Mcl1 Bid PPI, Mcl-1 Bim block, Mcl1 Noxa PPI, TNF necrop inh, L929 necroptosis)
CC(=O)N1CCN(c2ncnc3sc(-c4ccccc4)cc23)CC1	none
Cc1ccc(N=Nc2ccc(O)c(/C=N\NC(=O)c3ccc(N)cc3)c2)cc1C	Mcl1 Noxa PPI 86
OCC1(Cc2cccc(Cl)c2)CCCN(Cc2cnn(-c3ccccc3)c2)C1 (stereo not drawn)	none
Oc1cccc(Nc2ccccc2)c1	none (no result: Mcl1 Bid PPI, Mcl-1 Bim block, Mcl1 Noxa PPI, TNF necrop inh, L929 necroptosis)
C=CCCC(=O)NC1CCCc2c1cnn2-c1ccccc1F (stereo not drawn)	none (no result: Mcl1 Bid PPI, Mcl-1 Bim block, Mcl1 Noxa PPI, TNF necrop inh, L929 necroptosis)
COc1ccc(-c2nn3c(-c4ccco4)nnc3s2)cc1OC	none
O=S(=O)(c1cccc2cccnc12)N1CCN(c2ccc(F)cc2)CC1	TNF necrop inh 55.5
Cc1c(C(=O)OCc2ccccc2)[nH]c2c1C(=O)CC(c1ccco1)C2 (stereo not drawn)	Mcl1 Bid PPI 72, Mcl1 Noxa PPI 61
CN(C)c1ccc(NC(=O)c2ccc([N+](=O)[O-])cc2Cl)cc1	Mcl1 Noxa PPI 74
O=C(Nc1ccccc1)N1CCN(Cc2ccc3c(c2)OCO3)CC1	Mcl1 Bid PPI 58.4
c1ccc(Nc2cccc(Nc3ccccc3)c2)cc1	Mcl1 Noxa PPI 88
Cc1cccc(CSC2=NCCN2S(=O)(=O)c2ccc(F)cc2)c1	none (no result: Mcl1 Bid PPI, Mcl-1 Bim block, Mcl1 Noxa PPI, TNF necrop inh, L929 necroptosis)
OCC1CCCN(c2nc(CN3CCCCC3)nc3scc(-c4ccccc4)c23)C1 (stereo not drawn)	Mcl1 Bid PPI 97
Cc1n[nH]c(C)c1S(=O)(=O)N1CCN(c2ccccn2)CC1	Mcl1 Bid PPI 70.2
COc1cc(C(=O)Nc2ccc3c(c2)C(=O)c2ccccc2C3=O)cc(OC)c1OC	Mcl1 Bid PPI 76.5, Mcl1 Noxa PPI 85.1
CCOC(=O)N1CCC(NC(=O)C2CCN(S(=O)(=O)N3CCCC3)CC2)CC1	none
CCOc1ccc(Nc2c3ccccc3nc3ccccc23)cc1	Mcl1 Noxa PPI 53.2 (no result: Mcl-1 Bim block)
O=C(Nc1ccc(F)cc1)Nc1ccc(Oc2ncnc3cc(Cl)ccc23)nc1	Mcl1 Bid PPI 91.9 (no result: Mcl-1 Bim block)
O=C(CSc1ccc2nnc(-c3ccc(F)cc3)n2n1)NCc1ccco1	Mcl1 Noxa PPI 62
Nc1[nH]n2c(=O)cc(-c3ccccc3)nc2c1N=Nc1ccc2c(c1)OCO2	Mcl1 Noxa PPI 60
COc1ccccc1CN1CCN(C(=O)c2ccncc2)CC1	none
COc1ccc(Cl)c(N2CCN(CCCNC(=O)Nc3ccc(C)cc3)CC2)c1	Mcl1 Noxa PPI 75
O=C(Cn1nnnc1CN1CCOCC1)N1CCC(c2cccc(Cl)c2)C1 (stereo not drawn)	none (no result: Mcl1 Bid PPI, Mcl-1 Bim block, Mcl1 Noxa PPI, TNF necrop inh, L929 necroptosis)
O=C(CSc1nnc(-c2ccncc2)n1-c1ccc(F)cc1)NC(=O)NCc1ccco1	Mcl1 Noxa PPI 63
Cc1ccc(-c2nnc3ccc(SCC(=O)NCc4ccco4)nn23)cc1	none
CCOC(=O)CN1C(=O)S/C(=C/c2ccc(OC)c([N+](=O)[O-])c2)C1=O	none
CCOc1ccccc1C(=O)NCC(=O)NCCCSc1ccccc1	none (no result: Mcl1 Bid PPI, Mcl-1 Bim block, Mcl1 Noxa PPI, TNF necrop inh, L929 necroptosis)

Screens (PubChem BioAssay)
